Test results published in paper PMC5540273 (PLoS ONE, 2017).

Legend:
Settings in all cases: concentration: 1 μM, replicates: in singlicate; n = 1
[1] = system: PAK2
[2] = system: PAK3
[3] = system: PAK4
[4] = system: PAK6
[5] = system: PAK7
[6] = system: T1, PCTK1
T1 construct: gene CDK16

[7] = system: T2, PCTK2
T2 construct: gene CDK17

[8] = system: T3, PCTK3
T3 construct: gene CDK18

[9] = system: PDGFRA
[10] = system: PDGFRB
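Further: KINOMEscan kinase panel screen.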

SMILES	%Inh [1] [%]	%Inh [2] [%]	%Inh [3] [%]	%Inh [4] [%]	%Inh [5] [%]	%Inh [6] [%]	%Inh [7] [%]	%Inh [8] [%]	%Inh [9] [%]	%Inh [10] [%]
CCS(=O)(=O)c1ccc(OC)c(Nc2ncc(-c3ccc(F)cc3)o2)c1.Cl [GW591947]	13	0	0	0	14	4	0	16	0	24
OCCCNc1nccc(-c2c(-c3cccc(C(F)(F)F)c3)nn3cc(C(F)(F)F)ccc23)n1 [GW630813]	0	3	0	0	12	11	0	19	0	6
CCn1c(-c2nonc2N)nc2ccccc21 [SB-693162/GW549034]	27	0	0	11	11	4	0	16	41	0
Cc1ccc(Oc2ccc(Nc3ncnc4cc[nH]c34)cc2C)cn1	37	4	25	27	0	0	8	2	49	21
